# Experiments:
# Experiment in all cases: filter; Kd target / Kd hKGF
# [1] = target: bFGF (Homo sapiens, UniProt P09038 P09038:143-288); conditions: tags: R&D Systems; pseudoknot; ssRNA; 2'-F pyrimidines
# [2] = target: aFGF (Homo sapiens, UniProt P05230 P05230:16-155); conditions: tags: R&D Systems; pseudoknot; ssRNA; 2'-F pyrimidines
# [3] = target: T1, KGF (rat) (Rattus norvegicus, UniProt Q02195 Q02195:32-194); conditions: tags: QED Advanced Research Technologies; pseudoknot; ssRNA; 2'-F pyrimidines
# T1 sequence: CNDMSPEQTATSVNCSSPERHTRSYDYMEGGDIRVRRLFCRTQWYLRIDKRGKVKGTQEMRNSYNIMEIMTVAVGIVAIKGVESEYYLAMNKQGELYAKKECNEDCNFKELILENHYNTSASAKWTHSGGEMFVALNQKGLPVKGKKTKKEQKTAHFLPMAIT
# Chain of aFGF (P05230 16-155, one chain of several): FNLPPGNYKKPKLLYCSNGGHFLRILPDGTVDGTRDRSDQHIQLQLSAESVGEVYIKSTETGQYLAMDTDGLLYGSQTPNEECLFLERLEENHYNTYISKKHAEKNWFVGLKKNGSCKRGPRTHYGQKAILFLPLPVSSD
# Chain of bFGF (P09038 143-288, one chain of several): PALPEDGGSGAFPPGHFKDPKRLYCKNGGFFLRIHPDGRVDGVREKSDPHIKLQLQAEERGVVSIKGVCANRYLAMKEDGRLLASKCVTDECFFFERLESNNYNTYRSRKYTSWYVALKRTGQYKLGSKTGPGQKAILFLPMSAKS
sequence,measurement,setting,value
GGGAGGACGAUGCGGUGGUCUCCCAAUUCUAAACUUUCUCCAUCGUAUCUGGGCCAGACGACUCGCCCGA,binding signal,[1],1070
same,binding signal,[2],38600
same,binding signal,[3],1250

# Reference: patent publication US20030180744, “High affinity oligonucleotide ligands to growth factors” (GILEAD SCIENCES, INC., published 2003)
